Test [1] concerns the target Catechol O-methyltransferase (Homo sapiens) (UniProt P21964). Put plainly: Confirmatory Screen for Target Class Profiling of Small Molecule Inhibitors of Methyltransferases (AID 1745852; calls by dose curve; also: potency is read from the fitted curve at half-maximal effect; as to activity change, negative = inhibition: % is scaled to controls: 0 for no effect and ±100 for the full control effect). As to conditions: MTase-Glo luminescence, SAH detection, recombinant enzyme; measured here: COMT max response; stronger effect = lower value.
The target of test [2] is Guanidinoacetate N-methyltransferase (Homo sapiens) (UniProt Q14353). The test is described as above. The note with it: MTase-Glo luminescence, SAH detection, recombinant enzyme; activity change, negative = inhibition: at 57.3 µM (top of the series) unless noted; series mostly up to 57.3 µM.
Test [3] concerns the target Nicotinamide N-methyltransferase (Homo sapiens) (UniProt P40261). The test is described as above. As to conditions: MTase-Glo luminescence, SAH detection, recombinant enzyme; measured here: NNMT max response; stronger effect = lower value.
The target of test [4] is Phenylethanolamine N-methyltransferase (Homo sapiens) (UniProt P11086). The test is described as above. The note with it: MTase-Glo luminescence, SAH detection, recombinant enzyme; measured here: PNMT max response; stronger effect = lower value.
Test [5] deals with Glutathione peroxidase 1 (Homo sapiens) (UniProt P07203). Put plainly: Primary qHTS Assay for Inhibitors of Recombinant Selenoprotein Glutathione Peroxidase 1 (GPX1) (AID 1845191). Also: nearly all actives have a fitted effect of over 65% in size. The note with it: recombinant GPX1, GR-coupled NADPH fluorescence, 15 min; series mostly up to 48.8 µM. In a few lines:
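GR-coupled readout: NADPH consumption tracked by fluorescence, ex 340/em 450 nm, at t=0 and after 15 min at RT. Final mix 10 nM GPX1, 1 mM GSH, 0.5 mM CHP, 0.5 mM NADPH, 100 nM GR, 0.01% BSA, following 30 min enzyme–compound preincubation.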
(In general: Quantitative high-throughput screening tests each substance at several concentrations.)

For test [6], the target named is Phospholipid hydroperoxide glutathione peroxidase GPX4 (Homo sapiens) (UniProt P36969). Put plainly: Primary qHTS Assay for Inhibitors of Recombinant Selenoprotein Glutathione Peroxidase 4 (GPX4) (AID 1845192). Also: nearly all actives have a fitted effect of over 65% in size. As to activity change, negative = inhibition: % is scaled to controls: 0 for no effect and ±100 for the full control effect. As to conditions: recombinant GPX4, GR-coupled NADPH fluorescence, 15 min; series mostly up to 50 µM. In a few lines:
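Steps: GPX4 plus compound, 30 min RT; add GR/GSH/NADPH master mix; start with cumene hydroperoxide; read 340/450 nm fluorescence at 0 and 15 min. Finals were 200 nM GPX4, 1 mM GSH, 0.5 mM CHP, 0.5 mM NADPH, 100 nM GR.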

Test [7] deals with Luciferin 4-monooxygenase (Photinus pyralis) (UniProt P08659). Description: Primary firefly luciferase (FLuc) qHTS assay for identification of artifact compounds. (AID 1845220). Also: nearly all actives have a fitted effect of over 60% in size.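 As to activity change, negative = inhibition: plate controls were DMSO vehicle for no effect and no enzyme for full effect.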 As to conditions: purified firefly luciferase, luminescence, 5 min; series mostly up to 54.1 µM. In a few lines:
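D-luciferin and ATP (10 uM each, final) in Tris acetate buffer pH 7.6 were incubated with compounds for 15 min at room temperature. The reaction was started with 10 nM Photinus pyralis luciferase and luminescence read after 5 min. Percent inhibition was fitted to a 4-parameter Hill equation.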

Test [8] in a line: NCATS anti-infectives library activity on HEK293 viability as a counter-qHTS vs the C. elegans viability qHTS (AID 1745854). Also: % is scaled to controls: 0 for no effect and ±100 for the full control effect. The note with it: HEK293 viability counter-screen; series mostly up to 41.8 µM. In a few lines:
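CellTiter-Glo luminescence, read on a CCD imager, scored viability of HEK293 cells after 24 hr compound exposure at 37C. Library tested in several concentrations, 1:5 steps, up to 41.7 uM; digitonin served as control.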

Test [9] can be described thus: NCATS anti-infectives library activity on the primary C. elegans qHTS viability assay (AID 1745855; calls by dose curve). As to conditions: C. elegans worm area imaging, day 7; at 41.8 µM (top of the series). The procedure, abridged: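 Titration-based screen in worms: eggs hatched overnight in M9, L1 larvae fed TOP10 capsules in S medium with compound, incubated 21 °C for 7 days; fluorescent objects gated by size and intensity at days 0, 3 and 7.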

Data on twelve compounds can be found in PubChem BioAssay (NCATS).

Values joined by “and” are separate entries in the source; they are usually repeats but may differ in a detail not shown here. Equal values may be shown once. Records with an inconclusive call do not appear. Active and inactive are the calls of the source. Unless noted, calls follow the shape of the dose curve; as a rule, active = well fitted curve in the direction sought with a large enough effect; inconclusive = small, poorly fitted or top-dose-only effect, or another doubt; inactive = no such curve, though single readings can be large; an effect the other way counts as inactive or inconclusive.

Nicotinamide N-methyltransferase (Homo sapiens), sequence (P40261 whole entry, looked up): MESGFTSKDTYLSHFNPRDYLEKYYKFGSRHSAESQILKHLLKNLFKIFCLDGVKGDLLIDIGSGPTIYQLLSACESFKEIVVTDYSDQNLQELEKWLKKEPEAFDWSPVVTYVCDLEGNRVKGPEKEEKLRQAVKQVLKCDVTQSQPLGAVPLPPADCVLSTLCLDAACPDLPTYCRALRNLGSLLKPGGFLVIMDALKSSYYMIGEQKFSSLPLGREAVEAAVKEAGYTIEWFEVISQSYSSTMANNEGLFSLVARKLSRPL
Phospholipid hydroperoxide glutathione peroxidase GPX4 (Homo sapiens), sequence (P36969 whole entry, looked up): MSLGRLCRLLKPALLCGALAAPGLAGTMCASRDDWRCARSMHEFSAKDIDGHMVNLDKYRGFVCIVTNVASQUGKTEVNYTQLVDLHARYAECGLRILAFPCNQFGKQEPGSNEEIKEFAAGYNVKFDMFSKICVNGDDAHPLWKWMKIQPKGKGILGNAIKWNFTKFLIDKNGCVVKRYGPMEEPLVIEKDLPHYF
Catechol O-methyltransferase (Homo sapiens), sequence (P21964 whole entry, looked up): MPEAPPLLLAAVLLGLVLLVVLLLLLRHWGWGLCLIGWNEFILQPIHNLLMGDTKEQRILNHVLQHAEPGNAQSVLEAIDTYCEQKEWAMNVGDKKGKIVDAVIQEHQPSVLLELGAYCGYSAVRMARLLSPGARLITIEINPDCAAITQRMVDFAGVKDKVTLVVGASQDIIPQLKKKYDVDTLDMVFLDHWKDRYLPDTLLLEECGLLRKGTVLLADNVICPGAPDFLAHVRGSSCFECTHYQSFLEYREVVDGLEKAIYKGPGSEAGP
Phenylethanolamine N-methyltransferase (Homo sapiens), sequence (P11086 whole entry, looked up): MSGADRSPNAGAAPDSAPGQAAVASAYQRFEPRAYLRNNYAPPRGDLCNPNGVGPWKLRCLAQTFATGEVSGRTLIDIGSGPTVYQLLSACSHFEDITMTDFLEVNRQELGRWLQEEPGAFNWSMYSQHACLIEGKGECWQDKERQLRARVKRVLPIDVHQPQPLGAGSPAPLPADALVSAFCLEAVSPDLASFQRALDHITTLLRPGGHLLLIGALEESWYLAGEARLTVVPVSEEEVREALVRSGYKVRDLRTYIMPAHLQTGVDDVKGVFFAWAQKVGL
Glutathione peroxidase 1 (Homo sapiens), sequence (P07203 whole entry, looked up): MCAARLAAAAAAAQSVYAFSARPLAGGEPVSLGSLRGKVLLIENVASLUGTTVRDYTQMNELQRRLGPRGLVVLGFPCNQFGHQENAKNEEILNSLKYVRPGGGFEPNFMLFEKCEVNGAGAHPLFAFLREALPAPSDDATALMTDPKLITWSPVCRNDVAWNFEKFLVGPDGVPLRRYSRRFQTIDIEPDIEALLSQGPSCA

Consider `CC(C)N(C[C@H]1O[C@@H](n2cnc3c(N)ncnc32)[C@H](O)[C@@H]1O)C1CC(CCc2nc3ccc(C(C)(C)C)cc3[nH]2)C1` (stereo not given in full), for which the activity was -14.6% and -12.5% in [1]; -85.8% and -82.8% in test [3]; -90.9% and -89.3% in test [4]. Moreover, the Potency in test [2] was 30.4 µM (active). In addition, the activity change, negative = inhibition in [2] was -3.18%. In addition, the Potency result in test [5], in test [6] and in test [7] was “inactive” in each case.

In the case of `CN1CCC(c2c[nH]c3ccc(NC(=O)c4ccc(F)cc4)cc23)CC1`, the results for the activity in test [1], in [3] and in [4] were -8.83%, -3.82% and -4.53%, respectively. In addition, in test [2], the activity change, negative = inhibition is -10.4%. For the same compound, the Potency entry in [5], in test [6] and in test [7] was “inactive” each time.

Turning to `O=C(O)c1cc(O)c2cccc(O)c2c1O[C@@H]1O[C@H](CO)[C@@H](O)[C@H](O)[C@H]1O`, the activity was -4.06% in test [1], -68.8% in test [3] and -8.77% in test [4]. For the same compound, the Potency in [2] is 29.8 µM (active). For the same compound, the Potency entry in test [5], in [6] and in test [7] was “inactive” in each case.

For `CC1=CC(=O)CC(C)(C)C1CCC(C)OC1OC(COC(=O)c2cc(O)c(O)c(O)c2)C(O)C(O)C1O` (stereo not given), the values for the activity in test [1], in [3] and in [4] were -58.9%, 2.37% and 0%, respectively. Also, in test [2], the activity change, negative = inhibition was 0% [at 29.8 µM]. Besides, the Potency entry in test [5], in [6] and in [7] was “inactive” each time.

For `C=C1[C@H]2[C@H](O[C@@H]3O[C@H](COC(=O)/C=C/c4cc(OC)c(O)c(OC)c4)[C@@H](O)[C@H](O)[C@H]3O)OC=C(C(=O)O)[C@H]2C[C@@H]1O`, the activity is -50.9% in [1], 0% in test [3] and 5.16% in test [4]. In addition, the activity change, negative = inhibition in test [2] worked out at 0% [at 19.1 µM]. The Potency result in test [5] and in test [6] was “inactive” each time.

Turning to `COC(=O)C1=COC(OC2OC(CO)C(O)C(O)C2O)C2C1CC(OC(=O)C(O)CC(=O)O)C2C` (stereo not given), the activity in test [1] is -63.4%; in test [3], 1.84%; in test [4], 1.07%. The activity change, negative = inhibition in [2] came to 1.08% [at 29.8 µM]. Besides, the Potency result in test [5] and in test [6] was “inactive” throughout.

Take `COc1cc(C2Oc3c(OC)cc(CCCO[C@@H]4O[C@H](CO)[C@@H](O)[C@H](O)[C@H]4O)cc3C2CO)ccc1O` (stereo not given in full): the results for the activity in [1], in test [3] and in [4] were -72%, 0% and 4.57%, respectively. For the same compound, the activity change, negative = inhibition in test [2] worked out at 2.87% [at 29.8 µM]. Further, the Potency result in [5], in [6] and in [7] was “inactive” each time.

Consider `NS(=O)(=O)OC[C@@H]1C[C@@H](n2ccc3c(N[C@H]4CCc5ccccc54)ncnc32)C[C@@H]1O`, for which the activity in test [1] was -6.43% and -2.13%; in [3], -12% and -2.45%; in test [4], -79.3% and -73.9%. Moreover, the activity change, negative = inhibition in test [2] was -2.34% and 2.95%. For the same compound, the outcome in test [8] is “inactive”. Besides, the Potency entry in test [5], in test [6] and in [7] was “inactive” each time.

Regarding `CC1(C)O[C@@]2(C)CC[C@@H]1C[C@@H]2OC1OC(CO)C(O)C(O)C1O` (stereo not given in full), the activity in [1] was -67.5%; in [3], 4.92%; in test [4], 0.858%. Besides, the activity change, negative = inhibition in test [2] came out at 2.82%. For the same compound, the Potency entry in test [5], in test [6] and in test [7] was “inactive” throughout.

On to `CCOc1nc2cccc(C(=O)O)c2n1Cc1ccc(-c2ccccc2-c2noc(=O)[nH]2)cc1`, for which the outcome in test [8] and in test [9] was “inactive” each time. Moreover, the Potency entry in test [5], in test [6] and in test [7] was “inactive” each time.

As for `CCCOc1ccn2c(C(C)=O)cc(-c3ccccc3S(C)(=O)=O)c2c1`, the Potency entry in test [5] was “inactive”.

With `CC(C)C(=O)c1cn(CC(=O)COc2ccc(Oc3ccccc3)cc2)c2ccc(C(=O)O)cc12`, in test [5], the Potency result is “inactive”.
